# Screens from PubChem.
# An excerpt weighted towards active compounds, which were near 3.6% of everything screened.
# Wnt act = activates Wnt/beta-catenin signaling in a reporter cell assay. activator, plate reader. activation, % at 9.35 µM. 300,000 compounds, 1.2% hits. AID 743398; in the data active means activation above about 30%, passing the limit was not always enough; inconclusive means no clear call, values can overlap the other calls;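 further: 0% = neutral control wells and 100% = positive control wells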
# A3A deaminase = human APOBEC3A DNA deaminase inhibition. recombinant A3A, FAM/TAMRA ssDNA deamination fluorescence. AID 493011. inhibition, % at 20 µM. 330,000 compounds, 0.41% hits;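 active means at least 40% inhibition at 20 µM here, with at most 30% in a related deaminase screen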;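 further: plate controls were A3A with DMSO for no effect and wells lacking A3A enzyme for full effect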
# Target sequence (P31941 whole entry, looked up): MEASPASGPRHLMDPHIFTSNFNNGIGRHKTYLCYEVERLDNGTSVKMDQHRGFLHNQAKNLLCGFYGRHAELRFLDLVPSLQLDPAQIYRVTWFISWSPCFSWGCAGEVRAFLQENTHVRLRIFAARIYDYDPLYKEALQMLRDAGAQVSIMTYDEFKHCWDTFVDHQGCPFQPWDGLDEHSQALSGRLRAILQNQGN
# esBAF inh = inhibitors of esBAF chromatin remodeling in mouse ES cells. Bmi1-luciferase knock-in reporter, 24 h; 100% = twice the neutral-well signal. reporter increase, % at 12.5 µM. 350,000 compounds, 2% hits; in the data active means activation above about 40%; inconclusive means no clear call, values can overlap the other calls;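 further: 0% = median of the plate's neutral control wells and 100% = double that signal; a rise in the Bmi1 reporter signal indicates esBAF inhibition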
# PHOSPHO1 inh = PHOSPHO1 (human) inhibition. Q8TCT1. recombinant PHOSPHO1, absorbance phosphatase assay. inhibition, % at 13.3 µM. 290,000 compounds, 1.1% hits; in the data active means inhibition above about 60%
# APOBEC3G inh = inhibitors of human APOBEC3G DNA deaminase; recombinant A3G, ssDNA deamination FAM/TAMRA fluorescence; inhibition, % at 20 µM; 330,000 compounds, 0.28% hits; AID 493012;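 active means inhibition of at least 40% at 20 µM, with no more than 30% in the related APOBEC3A deaminase screen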;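 further: plate controls were DMSO wells with A3G for no effect and wells lacking A3G enzyme for full effect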
# Target sequence (Q9HC16 whole entry, looked up): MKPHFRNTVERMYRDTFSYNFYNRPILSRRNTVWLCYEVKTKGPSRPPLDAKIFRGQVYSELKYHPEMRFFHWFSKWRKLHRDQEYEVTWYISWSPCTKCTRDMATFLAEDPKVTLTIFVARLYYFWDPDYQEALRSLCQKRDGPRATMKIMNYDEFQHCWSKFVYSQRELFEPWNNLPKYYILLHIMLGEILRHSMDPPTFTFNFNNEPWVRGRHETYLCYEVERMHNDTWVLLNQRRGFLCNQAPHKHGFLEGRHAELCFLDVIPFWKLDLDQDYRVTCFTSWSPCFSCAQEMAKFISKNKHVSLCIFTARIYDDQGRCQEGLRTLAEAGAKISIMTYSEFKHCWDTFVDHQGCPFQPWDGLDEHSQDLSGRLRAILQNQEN
# MITF TRPM1 HTS = increases MITF-driven TRPM1 promoter luciferase signal; SK-MEL-5 TRPM1-promoter luciferase, 24 h; % of positive control, neutral wells = 0; activation, % at 12.5 µM; 300,000 compounds, 0.75% hits;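 active means mean activation of at least 80% with every replicate also reaching 80%; inconclusive means mean reaches 80% but some replicate falls short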;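 further: 0% = neutral control wells and 100% = parthenolide positive control wells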
# Numbers without * were called inactive; ? = inconclusive; nt = not tested or not shown.
SMILES,Wnt act,A3A deaminase,esBAF inh,PHOSPHO1 inh,APOBEC3G inh,MITF TRPM1 HTS
CCCCCc1ccc(-c2ccc(OC)cc2)nc1,20,-2,98*,24,-3,97*
Cc1ccc(OCc2nnc(SCC(=O)c3ccccc3)n2Cc2ccco2)cc1,nt,-2,4,92*,-4,3
N#C/C(=N\Nc1ccc([N+](=O)[O-])cc1)C(=N)N1CCOCC1,26,3,nt,33,10,53
CNC[C@H]1Oc2cc(C#Cc3ccccn3)ccc2S(=O)(=O)N([C@H](C)CO)C[C@H]1C,nt,nt,-4,nt,nt,nt
COc1ccc(NC(=O)c2cc3cc(OC)ccc3oc2=O)cc1,9,6,17,nt,0,14
Cc1ccc(NC(=O)Nc2cnc3ccccc3c2)cc1,39*,22,4,42,-8,?
Clc1cccc2sc(-c3nnc(-c4ccccc4)o3)c(Cl)c12,nt,1,44*,nt,-4,35
CCn1c(-c2ccccc2)c[nH]c1=S,nt,-3,-5,98*,39,4
CCCCSc1nnc(-c2ccc(NC(=O)CCc3ccccc3)cc2)n1C,nt,0,-5,5,-2,-10
Cc1ccc(N=Nc2c(C)[nH]n(-c3ccccc3)c2=O)cc1Br,0,-4,-3,19,-4,nt
C/C(=C\C(=O)c1ccc(Cl)cc1)NCc1ccc2c(c1)OCO2,nt,3,-6,85*,0,5
CCn1ncc(C(=O)Nc2cccc(Cl)c2)c1C,23,-6,53*,4,-5,53
O=C(O)c1ccccc1-c1ccc(/C=c2\sc3nc4cc(Br)cnc4n3c2=O)o1,nt,99,-5,62*,92,-15
COc1ccc(C(=O)/C=C/c2ccccc2OC)c(OC(=O)c2ccc([N+](=O)[O-])cc2)c1,38*,-5,nt,nt,-10,13
Cc1ccc(NC(=O)c2cccs2)cc1,-1,4,61*,5,6,72
c1cc(-c2ccc(N3CCOCC3)cc2)n2ccnc2c1,26,nt,57*,nt,nt,nt
CCCNC(=O)C[C@@H]1CC[C@@H]2[C@H](COC[C@@H](O)CN2C(=O)c2cc(Cl)cc(Cl)c2)O1,nt,nt,2,nt,nt,nt
COc1ccc2c(C=O)c[nH]c2c1,0,0,nt,-4,2,5
CN1CCN(C(=O)Nc2ccccc2)CC1,-1,0,nt,63*,-15,10
C=CCn1c(-c2cccs2)nc2nc3ccccc3nc21,4,-17,46*,3,-5,9
COc1ccc(S(=O)(=O)N[C@H]2CC[C@@H](CCn3cc(-c4cccc(F)c4)nn3)O[C@H]2CO)cc1,nt,nt,11,nt,nt,nt
CCc1noc(C)c1C(=O)NNC(=O)c1ccccc1,-6,-1,-9,nt,-2,0
Cc1ccc(S(=O)(=O)N(C)C[C@H]2OCc3ccccc3-c3ccccc3C(=O)N([C@H](C)CO)C[C@H]2C)cc1,nt,nt,1,nt,nt,nt
Cc1cc(C(=O)CSc2nc3ccccc3[nH]2)c(C)n1C,62*,0,nt,51,-5,70
S=c1[nH]nc(-c2ccncc2)n1/N=C/C(Cl)=C\c1ccccc1,32*,-3,nt,32,5,71
SMILES,Wnt act,A3A deaminase,esBAF inh,PHOSPHO1 inh,APOBEC3G inh,MITF TRPM1 HTS
Cc1nc2sc(-c3ccccc3)cc2c(=O)n1N,-2,-4,-73,41,-3,-45
CC(O)CNc1ncnc2cc(-c3ccc(F)cc3)sc12 (stereo unspecified),12,-4,54*,23,-5,?
Clc1ccc(C=NNc2ccccn2)c(Cl)c1,21,nt,43*,nt,nt,0
Cc1ccc(S(=O)(=O)Nc2c(Cl)c(Cl)c(O)c3ccccc23)cc1,nt,-5,nt,9,82*,nt
O=C(NC1CCCCC1)c1ccc(-c2cn[nH]c2)c2ccoc12,3,nt,53*,nt,nt,nt
COC(=O)c1oc2ccc(Cl)cc2c1N,18,-5,22,-13,-7,37
Cc1cc(C)c2c(=O)n(CC(=O)NCCCN3CCOCC3)sc2n1,nt,-2,-3,37,54*,nt
Cc1ccc(-c2nc3ccccc3[nH]2)cc1NC(=O)/C=C/c1ccco1,nt,15,23,-2,8,44
C[C@@H]1CN([C@H](C)CO)C(=O)c2cccc(NC(=O)Nc3ccccc3)c2O[C@@H]1CN(C)C(=O)Nc1ccc2c(c1)OCO2,nt,nt,10,nt,nt,nt
COc1ccc(S(=O)(=O)Nc2ccc3c(c2)CC(=O)N([C@@H](C)CO)C[C@@H](C)[C@@H](CN(C)C(=O)NC2CCCCC2)O3)cc1,nt,nt,-4,nt,nt,nt
O=C(Nc1cc(F)ccc1F)N1CCCCN2[C@H](CO)[C@H](c3ccc(-c4cccnc4)cc3)[C@@H]2C1,nt,nt,1,nt,nt,nt
CC(C)c1ccc(NC(=O)[C@@H]2CCC(=O)N2C2OC(=O)c3ccccc32)cc1 (stereo partly specified),0,0,56*,23,1,46
Cc1cc(OCC(=O)N(C)C2CCCCC2)ccc1Cl,60*,-5,4,57,-8,39
CCCN1CCC(=O)N([C@H](CSc2ccccc2)CC(C)C)CC1,16,-3,37,10,-9,93*
C/C(=N\NC(=O)c1c[nH]c2ccccc12)c1ccco1,-1,1,51*,-2,-3,19
COc1ccc(S(=O)(=O)N(C)C[C@H]2Oc3ncc(/C=C/c4ccccc4)cc3C(=O)N([C@@H](C)CO)C[C@H]2C)cc1,nt,nt,3,nt,nt,nt
Cc1nc2ccc(NC(=O)CSc3ccccc3)cc2s1,50*,-4,54*,nt,-8,98*
COc1ccc(S(=O)(=O)N(C)C[C@@H]2OCCCC[C@H](C)Oc3ccc(NC(=O)C4CCCCC4)cc3C(=O)N([C@@H](C)CO)C[C@@H]2C)cc1,nt,nt,8,nt,nt,nt
COc1ccccc1OCc1nnc(SCC(=O)NCc2ccco2)n1Cc1ccco1,-2,11,-9,65*,0,-9
Fc1cccc(CSc2ccc(-c3ccc4c(c3)OCO4)nn2)c1,-1,-2,38,-5,-7,42
C[C@H](CO)N1C[C@H](C)[C@@H](CN(C)C(=O)C2CC2)Oc2ncc(-c3ccc(C(=O)N(C)C)cc3)cc2C1=O,nt,nt,-6,nt,nt,nt
O=C(Nc1nccs1)Oc1ccccc1,nt,-2,-5,-2,-6,-2
c1csc(-c2cnc3ccccc3n2)c1,55*,-2,nt,-21,-3,nt
C[C@@H]1CN([C@@H](C)CO)C(=O)c2cc(NC(=O)CCC(F)(F)F)ccc2O[C@@H](C)CCCCO[C@@H]1CN(C)S(=O)(=O)c1cn(C)cn1,nt,nt,-3,nt,nt,nt
COc1ccc(S(=O)(=O)N(C)C[C@@H]2OCCCC[C@H](C)Oc3ccc(NS(=O)(=O)c4ccc(F)cc4)cc3C(=O)N([C@H](C)CO)C[C@H]2C)cc1,nt,nt,6,nt,nt,nt
C[C@@H](NC(=O)C[C@@H]1C[C@H]2c3cc(NS(C)(=O)=O)ccc3O[C@H]2[C@H](CO)O1)c1ccccc1,nt,nt,2,nt,nt,nt
COC(=O)c1c(-c2ccc(S(C)(=O)=O)cc2)sc2ccc(OC)cc12,47*,-3,59*,nt,-7,107*
O=C(C[C@@H]1C[C@@H]2c3cc(NC(=O)Nc4ccccc4F)ccc3O[C@@H]2[C@H](CO)O1)NCc1ccc2c(c1)OCO2,nt,nt,-1,nt,nt,nt
